{"source": "the emibetuzumab library of Makowski et al. (2022)", "parents": {"B1": {"name": "VH:VL chains; a variant is named by its letters at X, in order (parent)", "chain 1": "QVQLVQSGAEVKKPGASVKVSCKASGYTFTDYXMHWVRQAPGQGLEWMGXVNPNXXXTTYNQKFEGRVTMTTDTSTSTAYMELRSLRSDDTAVYYCARXNXLDXWGQGTTVTVSS", "chain 2": "DIQMTQSPSSLSASVGDRVTITCSVSSSVSSIYLHWYQQKPGKAPKLLIYSTSNLASGVPSRFSGSGSGTDFTLTISSLQPEDFATYYCQVYSGYPLTFGGGTKVEIK"}}, "note": "The list shows a part of the results. The true hit rate is not given.", "data": [{"variants_of": "B1", "experiment": "yeast display scFab, FACS + sequencing", "conditions": "with MET", "how_it_was_run": "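For FACS, yeast displaying a heavy-chain CDR mutant scFab library were labelled with 1 nM HGFR-Fc and anti-Myc (PBSB, 1% milk, 3 h, room temperature), and the top 50% antigen-positive cells were gated. Input and round-3 sorted populations were deep sequenced in two replicates. The binding call was positive for sequences occurring in both antigen-positive samples and negative for sequences occurring only in input.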", "values": [{"variant": "DARGGAVY", "antigen binding call": "no binding"}, {"variant": "YRRGGAAY", "antigen binding call": "binds"}, {"variant": "YRRRGAAY", "antigen binding call": "binds"}, {"variant": "SRKEGAAY", "antigen binding call": "no binding"}, {"variant": "YRKGGDLY", "antigen binding call": "no binding"}, {"variant": "YRKGGAAY", "antigen binding call": "binds"}, {"variant": "YRRKGAAY", "antigen binding call": "binds"}, {"variant": "STGRADWA", "antigen binding call": "no binding"}, {"variant": "SEARSALV", "antigen binding call": "no binding"}, {"variant": "DEGGTSGV", "antigen binding call": "no binding"}, {"variant": "FKKGSAVV", "antigen binding call": "binds"}, {"variant": "FKKGDAVS", "antigen binding call": "no binding"}, {"variant": "FKKGSAAV", "antigen binding call": "binds"}, {"variant": "DKEGGAAV", "antigen binding call": "no binding"}, {"variant": "FKKGSYVF", "antigen binding call": "no binding"}, {"variant": "VAGGDDVF", "antigen binding call": "no binding"}, {"variant": "DEGKAAGS", "antigen binding call": "no binding"}, {"variant": "YRRRGVSA", "antigen binding call": "binds"}, {"variant": "YRRRGASA", "antigen binding call": "binds"}, {"variant": "VTGRAALA", "antigen binding call": "no binding"}, {"variant": "SERRDVLY", "antigen binding call": "no binding"}, {"variant": "DRAGDDWA", "antigen binding call": "no binding"}, {"variant": "VTETGSLV", "antigen binding call": "no binding"}, {"variant": "YRTRDSAS", "antigen binding call": "binds"}, {"variant": "YRGGDSAS", "antigen binding call": "binds"}, {"variant": "DRGRDDGS", "antigen binding call": "no binding"}, {"variant": "FRGRDFVS", "antigen binding call": "no binding"}, {"variant": "YRGRDSAS", "antigen binding call": "binds"}, {"variant": "VTGGDSAS", "antigen binding call": "no binding"}, {"variant": "SAKRDSAS", "antigen binding call": "no binding"}, {"variant": "DAKRDSAS", "antigen binding call": "no binding"}, {"variant": "YRGRDSVS", "antigen binding call": "binds"}, {"variant": "YRGGDDSS", "antigen binding call": "no binding"}, {"variant": "VEAGDDSA", "antigen binding call": "no binding"}, {"variant": "SEARSDVY", "antigen binding call": "no binding"}, {"variant": "YTEGDFAV", "antigen binding call": "no binding"}, {"variant": "VGRGNVGV", "antigen binding call": "no binding"}, {"variant": "YRGEGSAS", "antigen binding call": "binds"}, {"variant": "DATGGDVD", "antigen binding call": "no binding"}, {"variant": "SKGEGDWA", "antigen binding call": "no binding"}, {"variant": "SKERGDWY", "antigen binding call": "no binding"}, {"variant": "SKKRGASA", "antigen binding call": "binds"}, {"variant": "SKKRGAWA", "antigen binding call": "binds"}, {"variant": "SKERGDAA", "antigen binding call": "no binding"}, {"variant": "SKGASAWA", "antigen binding call": "no binding"}, {"variant": "SEKGGSSA", "antigen binding call": "no binding"}, {"variant": "SEGRGAAA", "antigen binding call": "no binding"}, {"variant": "SKTKSSSA", "antigen binding call": "no binding"}, {"variant": "SKKRGAAA", "antigen binding call": "binds"}, {"variant": "SKKRGAWY", "antigen binding call": "binds"}, {"variant": "SKKTGDLY", "antigen binding call": "no binding"}, {"variant": "VEKEGDGS", "antigen binding call": "no binding"}, {"variant": "YAAKNDGA", "antigen binding call": "no binding"}, {"variant": "YEGGADVV", "antigen binding call": "no binding"}, {"variant": "YRRGGSGY", "antigen binding call": "binds"}, {"variant": "YRRGGAGY", "antigen binding call": "binds"}, {"variant": "VAGTGDLY", "antigen binding call": "no binding"}, {"variant": "VRTRAAVD", "antigen binding call": "binds"}, {"variant": "VTTRASGD", "antigen binding call": "no binding"}, {"variant": "VRERSSVD", "antigen binding call": "no binding"}, {"variant": "VRTRASVD", "antigen binding call": "binds"}, {"variant": "VRAGADVD", "antigen binding call": "no binding"}, {"variant": "VTTRAAVS", "antigen binding call": "no binding"}, {"variant": "YTAGSDGV", "antigen binding call": "no binding"}, {"variant": "YKGRGYGA", "antigen binding call": "binds"}, {"variant": "VKGEGYGA", "antigen binding call": "no binding"}, {"variant": "VKGRGYGA", "antigen binding call": "binds"}, {"variant": "VAGAGYGA", "antigen binding call": "no binding"}, {"variant": "VRKKGYVY", "antigen binding call": "no binding"}, {"variant": "VRAKGAGY", "antigen binding call": "binds"}, {"variant": "VKAKDAGY", "antigen binding call": "no binding"}, {"variant": "VRRGDAGY", "antigen binding call": "binds"}, {"variant": "VRRGDDVY", "antigen binding call": "no binding"}, {"variant": "VRRGDVGV", "antigen binding call": "no binding"}, {"variant": "VEGGGSSV", "antigen binding call": "no binding"}, {"variant": "DREEGDWA", "antigen binding call": "no binding"}, {"variant": "DRGGDAVA", "antigen binding call": "no binding"}, {"variant": "VRGGDAVS", "antigen binding call": "binds"}, {"variant": "VRGRDDSA", "antigen binding call": "no binding"}, {"variant": "VRGGDAVY chain 1 G44D", "antigen binding call": "no binding"}, {"variant": "VRGGDAVA", "antigen binding call": "binds"}, {"variant": "VRGRDAVS", "antigen binding call": "binds"}, {"variant": "VRGGDAAS", "antigen binding call": "binds"}, {"variant": "VRGKAAVS", "antigen binding call": "no binding"}, {"variant": "VAGGDAVA", "antigen binding call": "no binding"}, {"variant": "VAGGDAAA", "antigen binding call": "no binding"}, {"variant": "VRGGDDGS", "antigen binding call": "no binding"}, {"variant": "VEGGGAAS", "antigen binding call": "no binding"}, {"variant": "DTGTGDWV", "antigen binding call": "no binding"}, {"variant": "SEEEGDAV", "antigen binding call": "no binding"}, {"variant": "VKGAGDLA", "antigen binding call": "no binding"}, {"variant": "VGGTSDVA", "antigen binding call": "no binding"}, {"variant": "VGGTDFVA", "antigen binding call": "binds"}, {"variant": "VRRTDFVA", "antigen binding call": "no binding"}, {"variant": "VGGGADGA", "antigen binding call": "no binding"}, {"variant": "VKRRSSLA", "antigen binding call": "binds"}, {"variant": "VRRRSSLA", "antigen binding call": "binds"}, {"variant": "VKRRSVGA", "antigen binding call": "no binding"}, {"variant": "VKRATVLA", "antigen binding call": "no binding"}, {"variant": "YRRESSGV", "antigen binding call": "binds"}, {"variant": "YRRESSGY", "antigen binding call": "binds"}, {"variant": "YRREGSGV", "antigen binding call": "binds"}, {"variant": "DGERDYSD", "antigen binding call": "no binding"}, {"variant": "YRERGAWV", "antigen binding call": "binds"}, {"variant": "VRERGSWV", "antigen binding call": "binds"}, {"variant": "VEEEGSWV", "antigen binding call": "no binding"}, {"variant": "YRERGSWV", "antigen binding call": "binds"}]}]}
